From PubChem BioAssay (NCI)
This is part of a sample that, as a whole, favours compounds with a hit. Of some 83,000 tested, about 20% had one in any assay.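 Cell lines were cultured in 96-well plates, exposed to a single compound concentration, and assessed for percent growth 48 hours later.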 Calls of active or inactive are those of the source. How the source made its calls: active means growth percent below 10; inactive means the rest.

Tests used:
Test in all cases: NCI-60 one-dose screen, 48 h (100 = growth as untreated, 0 = no growth, -100 = all killed)
HCT-15 colon = settings: 10 µM
HT29 colon = settings: 10 µM
SNB-75 CNS = settings: 10 µM
SNB-19 CNS = settings: 10 µM
U251 CNS = settings: 10 µM
SK-MEL-5 melanoma = settings: 10 µM
UACC-62 melanoma = settings: 10 µM unless noted
LOX IMVI melanoma = settings: 10 µM
SK-MEL-28 melanoma = settings: 10 µM
EKVX NSCLC = settings: 10 µM
SN12C renal = settings: 10 µM
UO-31 renal = settings: 10 µM
TK-10 renal = settings: 10 µM unless noted
ACHN renal = settings: 10 µM
CAKI-1 renal = settings: 10 µM
A498 renal = settings: 10 µM
CCRF-CEM leukemia = settings: 10 µM
MOLT-4 leukemia = settings: 10 µM
PC-3 prostate = settings: 10 µM
SK-MEL-2 melanoma = settings: 10 µM

Measured: growth

C=CCNc1nnc(C)s1
inactive: HCT-15 colon 104% | HT29 colon 116% | SNB-75 CNS 102% | SNB-19 CNS 109% | U251 CNS 107% | SK-MEL-5 melanoma 107% | UACC-62 melanoma 97.1% | LOX IMVI melanoma 97.8% | SK-MEL-28 melanoma 104% | EKVX NSCLC 109% | SN12C renal 95.6% | UO-31 renal 81.1% | TK-10 renal 123% | ACHN renal 96.7% | CAKI-1 renal 119% | A498 renal 123% | CCRF-CEM leukemia 105% | MOLT-4 leukemia 168%

COc1ccc(C(C)C=O)cc1 (centres undefined)
inactive: HCT-15 colon 93.8% | HT29 colon 112% | SNB-75 CNS 88.4% | SNB-19 CNS 107% | U251 CNS 107% | SK-MEL-5 melanoma 123% | UACC-62 melanoma 106% | LOX IMVI melanoma 105% | SK-MEL-28 melanoma 116% | EKVX NSCLC 126% | SN12C renal 104% | UO-31 renal 93.7% | TK-10 renal 92.1% | ACHN renal 103% | CAKI-1 renal 104% | A498 renal 121% | MOLT-4 leukemia 93%

CCc1nn(Cc2ccccc2)c2nc(C)c(CCc3ccccc3)c(Cl)c12
inactive: HCT-15 colon 98.5% | HT29 colon 88.6% | SNB-75 CNS 93.2% | SNB-19 CNS 80.2% | U251 CNS 96.9% | SK-MEL-5 melanoma 82.7% | UACC-62 melanoma 84.5% | LOX IMVI melanoma 92.6% | SK-MEL-28 melanoma 107% | EKVX NSCLC 84.3% | SN12C renal 86.1% | TK-10 renal 91.5% | ACHN renal 98.4% | CAKI-1 renal 67.8% | A498 renal 99.1% | CCRF-CEM leukemia 80.1% | MOLT-4 leukemia 96%

O=C(NCO)c1ccccc1
inactive: HCT-15 colon 101% | HT29 colon 109% | SNB-75 CNS 89.8% | SNB-19 CNS 107% | U251 CNS 105% | SK-MEL-5 melanoma 111% | UACC-62 melanoma 93.8% | LOX IMVI melanoma 105% | SK-MEL-28 melanoma 105% | EKVX NSCLC 108% | SN12C renal 105% | UO-31 renal 78.9% | TK-10 renal 144% | ACHN renal 97.4% | CAKI-1 renal 98.5% | A498 renal 106% | MOLT-4 leukemia 95.4%

CC12CC3CC1C(C(=O)O2)C3C(=O)O (centres undefined)
inactive: HCT-15 colon 104% | HT29 colon 98.9% | SNB-75 CNS 102% | SNB-19 CNS 98.6% | U251 CNS 103% | PC-3 prostate 101% | UACC-62 melanoma 98.3% | LOX IMVI melanoma 99.7% | SK-MEL-28 melanoma 106% | SK-MEL-2 melanoma 94.7% | EKVX NSCLC 105% | SN12C renal 105% | TK-10 renal 94.5% | ACHN renal 105% | CAKI-1 renal 102% | A498 renal 106% | CCRF-CEM leukemia 101% | MOLT-4 leukemia 100%

NC(CSC(c1ccccc1)(c1ccccc1)c1ccccc1)C(=O)O (centres undefined)
active: SK-MEL-2 melanoma -15.7% | CCRF-CEM leukemia 9.95%
inactive: HCT-15 colon 34.3% | HT29 colon 14% | SNB-75 CNS 64.9% | SNB-19 CNS 49.8% | U251 CNS 14.1% | PC-3 prostate 19.7% | UACC-62 melanoma 48% | LOX IMVI melanoma 38.2% | SK-MEL-28 melanoma 57.9% | SN12C renal 53.6% | UO-31 renal 54.3% | TK-10 renal 59.3% | ACHN renal 57.5% | CAKI-1 renal 31% | A498 renal 48.5% | MOLT-4 leukemia 38.4%

NC(C(=O)O)c1ccc([N+](=O)[O-])cc1 (centres undefined)
inactive: HCT-15 colon 95.7% | HT29 colon 149% | SNB-75 CNS 78.9% | SNB-19 CNS 99.6% | U251 CNS 115% | SK-MEL-5 melanoma 105% | UACC-62 melanoma 97.3% | LOX IMVI melanoma 101% | SK-MEL-28 melanoma 101% | EKVX NSCLC 98% | SN12C renal 91.6% | UO-31 renal 78.2% | TK-10 renal 156% | ACHN renal 98.1% | CAKI-1 renal 99.5% | A498 renal 107% | CCRF-CEM leukemia 98.5% | MOLT-4 leukemia 105%

NC(N)=Nc1cc2ccccc2c2ccccc12
inactive: HCT-15 colon 85.7% | HT29 colon 65.3% | SNB-75 CNS 57% | SNB-19 CNS 82.2% | U251 CNS 79.4% | SK-MEL-5 melanoma 85.9% | UACC-62 melanoma 75% | LOX IMVI melanoma 74.9% | SK-MEL-28 melanoma 88.3% | SK-MEL-2 melanoma 108% | EKVX NSCLC 83.9% | SN12C renal 80.5% | UO-31 renal 57% | TK-10 renal 105% | ACHN renal 72.3% | A498 renal 59.3% | CCRF-CEM leukemia 40.5% | MOLT-4 leukemia 41.6%

CC(C)(C)n1nc(C2CC2)c(Br)c1NC(=O)c1ccccc1F
inactive: HCT-15 colon 93.4% | HT29 colon 103% | SNB-75 CNS 78.4% | SNB-19 CNS 107% | PC-3 prostate 91.5% | SK-MEL-5 melanoma 99.7% | UACC-62 melanoma 90.7% | LOX IMVI melanoma 99.1% | SK-MEL-28 melanoma 100% | SK-MEL-2 melanoma 103% | SN12C renal 102% | UO-31 renal 91.5% | TK-10 renal 103% | ACHN renal 101% | CAKI-1 renal 80.8% | A498 renal 101% | MOLT-4 leukemia 93.3%

Clc1ccc(-c2n[nH]c3c2Cc2ccccc2-3)cc1Cl
inactive: HCT-15 colon 87.8% | HT29 colon 106% | SNB-75 CNS 84.9% | SNB-19 CNS 93.8% | U251 CNS 97.9% | UACC-62 melanoma 91.2% | LOX IMVI melanoma 97.4% | SK-MEL-28 melanoma 114% | SK-MEL-2 melanoma 99.6% | EKVX NSCLC 86.3% | SN12C renal 94.1% | UO-31 renal 72.4% | TK-10 renal 101% | ACHN renal 100% | A498 renal 110% | CCRF-CEM leukemia 89.2% | MOLT-4 leukemia 91.4%

Cc1cc(=O)n(-c2ccc(F)cc2)[nH]1
inactive: HCT-15 colon 89.6% | HT29 colon 105% | SNB-75 CNS 88.5% | SNB-19 CNS 103% | PC-3 prostate 90% | SK-MEL-5 melanoma 97.5% | UACC-62 melanoma 101% | SK-MEL-28 melanoma 119% | SN12C renal 104% | UO-31 renal 83.3% | TK-10 renal 136% | ACHN renal 96% | CAKI-1 renal 98.9% | A498 renal 99.7% | MOLT-4 leukemia 99.7%

N#Cc1ccc(OC(=O)Nc2ccc(Cl)c(Cl)c2)cc1
inactive: HCT-15 colon 53.6% | HT29 colon 63.4% | SNB-75 CNS 93.2% | SNB-19 CNS 87% | PC-3 prostate 36.2% | SK-MEL-5 melanoma 81.5% | UACC-62 melanoma 65.7% | SK-MEL-28 melanoma 94.1% | SN12C renal 79.5% | UO-31 renal 60.6% | TK-10 renal 90.7% | ACHN renal 50.8% | CAKI-1 renal 35.8% | A498 renal 106% | MOLT-4 leukemia 79.9%

N/N=C(/Cc1ccccc1)NNC(N)=S
inactive: HCT-15 colon 97.5% | HT29 colon 95.7% | SNB-75 CNS 87.7% | SNB-19 CNS 105% | PC-3 prostate 88.3% | SK-MEL-5 melanoma 97.3% | UACC-62 melanoma 101% | LOX IMVI melanoma 94.5% | SK-MEL-28 melanoma 114% | SK-MEL-2 melanoma 104% | EKVX NSCLC 91.9% | SN12C renal 104% | UO-31 renal 81.4% | TK-10 renal 118% | ACHN renal 104% | CAKI-1 renal 96.4% | A498 renal 87.5% | CCRF-CEM leukemia 93.8% | MOLT-4 leukemia 98.4%

O=C(NCc1ccco1)Nc1c(Cl)cc(Cl)cc1Cl
inactive: HCT-15 colon 100% | HT29 colon 94.3% | SNB-75 CNS 89.1% | SNB-19 CNS 103% | PC-3 prostate 91.6% | SK-MEL-5 melanoma 100% | UACC-62 melanoma 101% | LOX IMVI melanoma 99.3% | SK-MEL-28 melanoma 103% | SN12C renal 96.9% | TK-10 renal 105% | ACHN renal 97.2% | CAKI-1 renal 89.1% | A498 renal 99.5% | MOLT-4 leukemia 108%

COc1cc2cc(c1Cl)N(C)C(=O)C[C@H](OC(=O)[C@H](C)N(C)C(C)=O)[C@]1(C)O[C@H]1[C@H](C)[C@@H]1C[C@@](O)(NC(=O)O1)[C@H](OC)C=C/C=C(\C)C2
active: HCT-15 colon -14.5% | HT29 colon -29.3% | SNB-75 CNS -49% | SK-MEL-5 melanoma -24.4% | UACC-62 melanoma 9.3% | UO-31 renal 7.35% | CAKI-1 renal 6.3% | A498 renal 4.38% | CCRF-CEM leukemia -7.22%
inactive: SNB-19 CNS 14.4% | U251 CNS 11.5% | LOX IMVI melanoma 18.4% | SK-MEL-2 melanoma 55.5% | EKVX NSCLC 31.3% | SN12C renal 27.6% | TK-10 renal 26.5% | ACHN renal 16.6% | MOLT-4 leukemia 14.2%

O=C(O)CCCC(=O)O
inactive: HCT-15 colon 101% | HT29 colon 106% | SNB-75 CNS 85.7% | SNB-19 CNS 99.4% | U251 CNS 94.3% | UACC-62 melanoma 105% | LOX IMVI melanoma 95.3% | SK-MEL-28 melanoma 102% | SK-MEL-2 melanoma 106% | SN12C renal 102% | UO-31 renal 87% | TK-10 renal 120% | ACHN renal 103% | CAKI-1 renal 105% | A498 renal 109% | CCRF-CEM leukemia 101% | MOLT-4 leukemia 103%
